Data reported in PubChem BioAssay (NCI).
Compounds without any hit were thinned out: in the full panel of roughly 79,000, 15% have a hit. The source made the active and inactive calls. Rule as the data show it: active = growth inhibition above about 70%; inactive = the rest.

Test: NCI Yeast Anticancer Drug Screen. Data for the rad50 strain (AID 155);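 also: 0% = growth of vehicle-only cultures of the same strain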
Settings: S. cerevisiae rad50 strain growth inhibition; at 5.0 µM (retest, dose inferred, filed as 0.5); hits give high values
Procedure, shortened: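 Vehicle-treated cultures provide the reference for the growth inhibition reported for compound-exposed, repair-deficient yeast.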

Which growth inhibition does the source give for `CCCCCCCCCCCCCCCC[N+](C)(C)C(C)c1ccc(OC)cc1` (stereo not drawn) here?
Its growth inhibition is 98% (active).

With `S=C(NCCc1ccccc1)N/N=C/c1ccc(Cl)cc1` as the compound, how does the growth inhibition read?
The growth inhibition was 52% (inactive).

For `Cc1cc(Nc2ccc(O)c(CN3CCN(Cc4cc(Nc5cc(C)nc(N)n5)ccc4O)CC3)c2)nc(N)n1`, which growth inhibition is on record?
Its growth inhibition is 8% (inactive).

For `CC1C[N+](C)(C)C(C)C(=O)C1(c1ccccc1)c1ccccc1` (stereo not drawn), which growth inhibition is on record?
Its growth inhibition is -9% (inactive).

Which growth inhibition does the source give for `O=C1C(Cl)=C(Cl)C(=O)C2CC=CCC12` (stereo not drawn) here?
The growth inhibition was 68% (inactive).

With `C/C(=N/O)c1ccc2c(c1)C(C)c1ccccc1-2` (stereo not drawn) as the compound, how does the growth inhibition read?
The growth inhibition was -147% (inactive).

For `c1ccc(N/N=C2/CCCC3/C(=N\Nc4ccccc4)CCCC23)cc1` (stereo not drawn), which growth inhibition is on record?
Its growth inhibition is 3% (inactive).

For `CCCC(C)C/C(C)=C\C(C)(C)C1CC(=O)N(CC)C1=O` (stereo not drawn), which growth inhibition is on record?
The growth inhibition was -3% (inactive).

For `COC(C(=O)C1=C2Oc3c4c(cc(O)c3C(=O)C2C2=C(CCCC2)C1=O)OC(C)(C)C=C4)C(C)CCC=C(C)C` (stereo not drawn), which growth inhibition is on record?
Its growth inhibition is 6% (inactive).

Which growth inhibition does the source give for `Cc1cc(Br)c(NC(=O)CBr)cc1C` here?
Its growth inhibition is -1% (inactive).

With `Cc1ccc(S(=O)(=O)OCCCCOS(=O)(=O)c2ccc(C)cc2)cc1` as the compound, how does the growth inhibition read?
Its growth inhibition is 0% (inactive).

Which growth inhibition does the source give for `Cc1ccc([N+](=O)[O-])c2c(NCCCN(C)C)c3ccccc3nc12` here?
The growth inhibition was 79% (active).

For `CCOC(=O)c1c(N2CCCC2)nsc1Nc1ccc(F)cc1`, which growth inhibition is on record?
The growth inhibition was -3% (inactive).

Which growth inhibition does the source give for `CC(=O)[C@H]1CC[C@H]2[C@@H]3CC[C@H]4C[C@@H](N5CCOCC5)CC[C@]4(C)[C@H]3CC[C@]12C` here?
The growth inhibition was 54% (inactive).

For `CC(C)CCCC(C)C1CCC2C3CCC4=CC(O)CCC4(C)C3CCC12C` (stereo not drawn), which growth inhibition is on record?
Its growth inhibition is -5% (inactive).

For `Nc1ccccc1SC(/C=C/NNC1=NC(c2ccccc2)C(c2ccccc2)=NN1)c1ccccc1` (stereo not drawn), which growth inhibition is on record?
Its growth inhibition is 43% (inactive).

For `CCOC(=O)C1=C(c2ccccc2)OC(N)=C(C#N)C1c1ccc(C)cc1` (stereo not drawn), which growth inhibition is on record?
Its growth inhibition is 4% (inactive).

With `COC1CC(OC(=O)c2ccccc2)C2OC(c3ccccc3)OCC2O1` (stereo not drawn) as the compound, how does the growth inhibition read?
The growth inhibition was 3% (inactive).

Which growth inhibition does the source give for `O=C(/N=C1\N=Nc2nc(C(C(=O)c3cccs3)c3nc4n(c3O)/C(=N/C(=O)Nc3ccc(Cl)cc3)N=N4)c(O)n21)Nc1ccc(Cl)cc1` (stereo not drawn) here?
The growth inhibition was -22% (inactive).

Which growth inhibition does the source give for `C=CCNC(=S)N/N=C(\CCC)c1ccccn1` here?
Its growth inhibition is 98% (active).

With `O=C(c1cc2c(C(F)(F)F)onc2c2ccccc12)C(F)(F)F` as the compound, how does the growth inhibition read?
Its growth inhibition is -8% (inactive).

For `O=C1C=CC(=O)C2C1Cc1ccccc1C2c1ccccc1` (stereo not drawn), which growth inhibition is on record?
Its growth inhibition is 15% (inactive).

Which growth inhibition does the source give for `CC1SC2(C(=O)Nc3ccc([N+](=O)[O-])cc32)N(c2ccc(Cl)cc2)C1=O` (stereo not drawn) here?
Its growth inhibition is 7% (inactive).

Which growth inhibition does the source give for `CC(=O)OCCn1c2nc(=O)[nH]c(=O)c-2nc2cc(C)c(C)cc21` here?
The growth inhibition was -4% (inactive).

Same assay, conditions: S. cerevisiae rad50 strain growth inhibition; at 50.0 µM (retest, dose inferred, filed as 5.0); hits give high values

Which growth inhibition does the source give for `Clc1ccc(OCC(Cn2ccnc2)c2ccc(Cl)cc2)cc1` (stereo not drawn) here?
The growth inhibition was 91% (active).

Which growth inhibition does the source give for `CC(C)C(CC(C)(C)C)OC(=O)Nc1cccc2ccccc12` (stereo not drawn) here?
The growth inhibition was 96% (active).

Which growth inhibition does the source give for `CC(=O)OC[C@@]1(C)[C@@H]2CC[C@]3(C)[C@H](C(=O)C=C4[C@@H]5CC(C)(C)CC[C@]5(C(=O)O)CC[C@]43C)[C@@]2(C)CC[C@@H]1OC(C)=O` here?
Its growth inhibition is 84% (active).

With `CCOC(=O)C[n+]1c(C)sc2ccccc21` as the compound, how does the growth inhibition read?
The growth inhibition was 23% (inactive).

With `O=[N+]([O-])c1ccc(/C=N/O)s1` as the compound, how does the growth inhibition read?
The growth inhibition was 99% (active).

Which growth inhibition does the source give for `C=C(C)COc1ccccc1C(OCC)OCC` here?
Its growth inhibition is 21% (inactive).

For `CCCCCCCCCCCCCC1OC(=O)C(C)=C1C(=O)O` (stereo not drawn), which growth inhibition is on record?
The growth inhibition was 50% (inactive).

For `CC(C)C(Sc1nc(-c2ccccc2)c(-c2ccccc2)[nH]1)c1n[nH]c(=S)n1-c1ccccc1` (stereo not drawn), which growth inhibition is on record?
The growth inhibition was 97% (active).

With `Cc1ccc(-c2c(C#N)c(S)n(NS(=O)(=O)c3ccccc3)c(=O)c2C#N)cc1` as the compound, how does the growth inhibition read?
Its growth inhibition is 89% (active).

Which growth inhibition does the source give for `O=C(c1ccccc1)c1ccc2c(c1Cl)C(=O)c1ccccc1C2=O` here?
Its growth inhibition is -1% (inactive).

With `COc1cccc(C2c3cc4c(cc3OC(O)C2C)OCO4)c1O` (stereo not drawn) as the compound, how does the growth inhibition read?
Its growth inhibition is 8% (inactive).

With `CCC[N+]1=C(/C=C/c2ccc3cccnc3c2O)C(C)(C)c2ccccc21` as the compound, how does the growth inhibition read?
The growth inhibition was 98% (active).

Which growth inhibition does the source give for `O=C(/C=C/c1ccccc1Cl)c1ccc(F)cc1` here?
Its growth inhibition is 22% (inactive).

For `CCN(CC)C(=S)N=Nc1c(O)[nH]c2ccccc12`, which growth inhibition is on record?
Its growth inhibition is 99% (active).

With `C[CH2][Sn]([CH2]C)([O]C(=O)c1ccccc1OC)[O][Sn]([CH2]C)([CH2]C)[O]C(=O)c1ccccc1OC` as the compound, how does the growth inhibition read?
The growth inhibition was 78% (active).

With `CCCCCCCCCCCCCCCC[N+](C)(C)C(C)c1ccc(OC)cc1` (stereo not drawn) as the compound, how does the growth inhibition read?
Its growth inhibition is 98% (active).

Which growth inhibition does the source give for `S=C(NCCc1ccccc1)N/N=C/c1ccc(Cl)cc1` here?
The growth inhibition was 57% (inactive).

Which growth inhibition does the source give for `Cc1cc(Nc2ccc(O)c(CN3CCN(Cc4cc(Nc5cc(C)nc(N)n5)ccc4O)CC3)c2)nc(N)n1` here?
Its growth inhibition is 95% (active).

For `CC1C[N+](C)(C)C(C)C(=O)C1(c1ccccc1)c1ccccc1` (stereo not drawn), which growth inhibition is on record?
The growth inhibition was 2% (inactive).

For `O=C1C(Cl)=C(Cl)C(=O)C2CC=CCC12` (stereo not drawn), which growth inhibition is on record?
Its growth inhibition is 97% (active).

Which growth inhibition does the source give for `C/C(=N/O)c1ccc2c(c1)C(C)c1ccccc1-2` (stereo not drawn) here?
The growth inhibition was -142% (inactive).

With `c1ccc(N/N=C2/CCCC3/C(=N\Nc4ccccc4)CCCC23)cc1` (stereo not drawn) as the compound, how does the growth inhibition read?
The growth inhibition was 99% (active).

For `CCCC(C)C/C(C)=C\C(C)(C)C1CC(=O)N(CC)C1=O` (stereo not drawn), which growth inhibition is on record?
Its growth inhibition is 90% (active).

Which growth inhibition does the source give for `COC(C(=O)C1=C2Oc3c4c(cc(O)c3C(=O)C2C2=C(CCCC2)C1=O)OC(C)(C)C=C4)C(C)CCC=C(C)C` (stereo not drawn) here?
Its growth inhibition is 90% (active).

For `Cc1cc(Br)c(NC(=O)CBr)cc1C`, which growth inhibition is on record?
Its growth inhibition is 95% (active).

For `Cc1ccc(S(=O)(=O)OCCCCOS(=O)(=O)c2ccc(C)cc2)cc1`, which growth inhibition is on record?
The growth inhibition was 4% (inactive).

For `Cc1ccc([N+](=O)[O-])c2c(NCCCN(C)C)c3ccccc3nc12`, which growth inhibition is on record?
The growth inhibition was 98% (active).

Which growth inhibition does the source give for `CCOC(=O)c1c(N2CCCC2)nsc1Nc1ccc(F)cc1` here?
Its growth inhibition is 90% (active).

With `CC(=O)[C@H]1CC[C@H]2[C@@H]3CC[C@H]4C[C@@H](N5CCOCC5)CC[C@]4(C)[C@H]3CC[C@]12C` as the compound, how does the growth inhibition read?
The growth inhibition was 63% (inactive).

Which growth inhibition does the source give for `CC(C)CCCC(C)C1CCC2C3CCC4=CC(O)CCC4(C)C3CCC12C` (stereo not drawn) here?
The growth inhibition was 96% (active).

With `Nc1ccccc1SC(/C=C/NNC1=NC(c2ccccc2)C(c2ccccc2)=NN1)c1ccccc1` (stereo not drawn) as the compound, how does the growth inhibition read?
Its growth inhibition is 43% (inactive).

For `CCOC(=O)C1=C(c2ccccc2)OC(N)=C(C#N)C1c1ccc(C)cc1` (stereo not drawn), which growth inhibition is on record?
Its growth inhibition is 25% (inactive).

Which growth inhibition does the source give for `COC1CC(OC(=O)c2ccccc2)C2OC(c3ccccc3)OCC2O1` (stereo not drawn) here?
Its growth inhibition is 26% (inactive).

With `O=C(/N=C1\N=Nc2nc(C(C(=O)c3cccs3)c3nc4n(c3O)/C(=N/C(=O)Nc3ccc(Cl)cc3)N=N4)c(O)n21)Nc1ccc(Cl)cc1` (stereo not drawn) as the compound, how does the growth inhibition read?
The growth inhibition was 5% (inactive).

With `C=CCNC(=S)N/N=C(\CCC)c1ccccn1` as the compound, how does the growth inhibition read?
The growth inhibition was 95% (active).

Which growth inhibition does the source give for `O=C(c1cc2c(C(F)(F)F)onc2c2ccccc12)C(F)(F)F` here?
Its growth inhibition is 5% (inactive).

Which growth inhibition does the source give for `O=C1C=CC(=O)C2C1Cc1ccccc1C2c1ccccc1` (stereo not drawn) here?
Its growth inhibition is 97% (active).

For `CC1SC2(C(=O)Nc3ccc([N+](=O)[O-])cc32)N(c2ccc(Cl)cc2)C1=O` (stereo not drawn), which growth inhibition is on record?
Its growth inhibition is 97% (active).

For `CC(=O)OCCn1c2nc(=O)[nH]c(=O)c-2nc2cc(C)c(C)cc21`, which growth inhibition is on record?
The growth inhibition was 18% (inactive).
